Assay results: PubChem BioAssay
Inconclusive results are not listed.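 The calls were made as follows, unless noted: active = growth inhibition above 25% in both replicates, a cutoff set 3 SD above the mean; inconclusive = above 25% in only one replicate; inactive = the rest.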

Key:
[1] = OD615 S. cerevisiae growth inhibition, permissive medium, pilot counter-assay, permissive growth control for S. cerevisiae lifespan shortening project (AID 705); conditions: OD615, 24 h, at 10 µM, stronger effect = higher value
[2] = Restrictive medium S. cerevisiae growth inhibition, OD615, pilot screen of yeast lifespan reduction project, restrictive growth control (AID 706;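 active = growth inhibition above a set limit, 3 SD over mean compound inhibition, in both replicates, cut at about 43% in these data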;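 also: modified DeaD lifespan yeast strain shifted to restrictive glucose medium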); conditions: OD615, 48 h, at 10 µM, stronger effect = higher value
[3] = viability gain of MRP-1-high H69AR cells under doxorubicin, pilot screen, MRP-1 activator project, CellTiter-Glo, duplicate (AID 807;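 active = viability increase at or above a cutoff of the median across tested compounds plus 3 SD, cut at about 8.5% in these data, passing the limit was not always enough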;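 also: compound pretreatment 18-22 h then 72 h combined with doxorubicin; 0% = doxorubicin alone and 100% = vehicle without doxorubicin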); conditions: H69AR viability with doxorubicin, CellTiter-Glo luminescence; at 10 µM; stronger effect = higher value
[4] = growth suppression of beta-catenin knockout HCT116, pilot screen, human colon tumor cells (AID 823;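 active = cell viability at or below a set limit in both duplicate runs, the limit being the all-compound median minus 4 SD, cut at about 23% in these data, passing the limit was not always enough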;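 also: 0% = wells killed by 20 µM Hyamine and 100% = untreated DMSO cell wells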); conditions: CellTiter-Glo, 60 h, at 10 µM, stronger effect = lower value
[5] = growth suppression of PTEN-deleted HCT116, pilot screen, cell-based, HCT116 clonal line, CellTiter-Glo (AID 824;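 active = viability at or below 27.92% in each of two runs, the all-compound median minus 4 SD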;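 also: 0% = 20 µM Hyamine control and 100% = vehicle cell control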); conditions: 60 h, at 10 µM, stronger effect = lower value
[6] = inhibitors of the yeast RAM network, pilot screen, dse1pr::URA3 reporter, 5-FOA selection (AID 869;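 active = inhibition over a set limit, the all-compound mean plus 3 SD, in both replicate runs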;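 also: 0% = DMSO wells with no growth and 100% = 10 µM 1-NA-PP1 with full growth; RAM network block rescues cells from 5-FOA so hits raise OD615 growth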); conditions: S. cerevisiae dse1pr::URA3 5-FOA growth, OD615, 2 d, at 10 µM, stronger effect = higher value
[7] = RAM signaling pathway blockade in yeast – S. cerevisiae, Pdr1DBD-CYC8 efflux-inhibited sensitized strain, primary screen (AID 1298;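 active = RAM network inhibition above 8.4% in each of two replicates, 3 SD over the compound average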;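 also: 0% = DMSO untreated cells without growth and 100% = 10 µM 1-NA-PP1 full growth; higher means more yeast growth rescued from 5-FOA killing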); conditions: S. cerevisiae cbk1-as DSE1-URA3 strain, 5-FOA growth OD615, 2 d; at 50 µM; stronger effect = higher value

Cc1cc(C)n2c(Br)c(CN3CC4CC(C3)c3cccc(=O)n3C4)nc2n1 (stereo not drawn)
inactive: growth inhibition [1] -3.02% | growth inhibition [2] -5.3% | viability increase [3] -2.43% | viability [4] 90.9% | viability [5] 105% | inhibition [6] 1.09% | RAM network inhibition [7] -0.1%

COc1ccc(CC2C(=O)NC(=O)N(c3ccccc3)C2=O)c(OC)c1 (stereo not drawn)
inactive: growth inhibition [1] -13.5% | growth inhibition [2] 0.545% | viability increase [3] -1.2% | viability [4] 89.6% | viability [5] 96.9% | inhibition [6] -0.495% | RAM network inhibition [7] 0.67%

OC12Oc3ccccc3C=C1N1CCC2CC1 (stereo not drawn)
inactive: growth inhibition [1] 1.47% | growth inhibition [2] -1.35% | viability increase [3] 0.26% | viability [4] 99.1% | viability [5] 96.8% | inhibition [6] 1.48% | RAM network inhibition [7] 0.26%

CN(C)C1(c2nnnn2-c2ccc(Cl)cc2)CCCCC1
inactive: growth inhibition [1] -14.4% | growth inhibition [2] -18.1% | viability increase [3] 0.76% | viability [4] 86.2% | viability [5] 76.3% | inhibition [6] 2.52% | RAM network inhibition [7] 3.64%

O=C1CC(N2CC=C(c3ccccc3)CC2)C(=O)N1c1ccc(F)cc1 (stereo not drawn)
inactive: growth inhibition [1] -7.4% | growth inhibition [2] -4.17% | viability increase [3] 3.41% | viability [4] 98.8% | viability [5] 97.3% | inhibition [6] 0.99% | RAM network inhibition [7] 5.39%

Cn1c(O)c(C=NCCc2c[nH]c3ccccc23)c(=O)n(C)c1=O
inactive: growth inhibition [1] -0.425% | growth inhibition [2] -3.75% | viability increase [3] -2.67% | viability [4] 101% | viability [5] 91.4% | inhibition [6] 1.54% | RAM network inhibition [7] -0.15%

CC1=CC(=C2C(=O)NC(=O)NC2=O)C=C(C(F)(F)F)N1C(C)C
inactive: growth inhibition [1] -13.5% | growth inhibition [2] -9.69% | viability increase [3] -1.79% | viability [4] 92.5% | viability [5] 91.3% | inhibition [6] 2.69% | RAM network inhibition [7] 0.05%

COC(=O)C(O)(c1ccc(N(C)S(=O)(=O)c2ccccc2)cc1)C(F)(F)F (stereo not drawn)
inactive: growth inhibition [1] -3.52% | growth inhibition [2] 2.86% | viability increase [3] 1.65% | viability [4] 98.8% | viability [5] 108% | inhibition [6] 1.2% | RAM network inhibition [7] 0.9%

O=c1c2ccccc2nc(-c2ccco2)n1-c1ccncc1
inactive: growth inhibition [1] -1.4% | growth inhibition [2] 3.59% | viability increase [3] 0.16% | viability [4] 91.8% | viability [5] 97.2% | inhibition [6] 0.635% | RAM network inhibition [7] -0.06%

Cn1c(O)c(C(=NCCN2CCCCC2)c2ccccc2Cl)c(=O)n(C)c1=O
inactive: growth inhibition [1] -15% | growth inhibition [2] -13.6% | viability increase [3] -0.81% | viability [4] 87.3% | viability [5] 93.8% | inhibition [6] -0.185% | RAM network inhibition [7] 0.48%

c1cncc(C2CCCCN2Cc2ccc3c(c2)OCO3)c1 (stereo not drawn)
inactive: growth inhibition [1] -6.18% | growth inhibition [2] -13% | viability increase [3] -0.84% | viability [4] 95.2% | viability [5] 94.3% | inhibition [6] 2.12% | RAM network inhibition [7] 4.3%

Cc1cc(Br)ccc1N1C(=O)CC(=O)NC1=O
inactive: growth inhibition [1] -12.1% | growth inhibition [2] 7.12% | viability increase [3] -0.25% | viability [4] 93.4% | viability [5] 95.3% | inhibition [6] 0.535% | RAM network inhibition [7] 0.67%

CC1(C)CN=C(Nc2ccc(F)c(F)c2)S1
inactive: growth inhibition [1] -7.04% | growth inhibition [2] -4.74% | viability increase [3] 0.98% | viability [4] 111% | viability [5] 101% | inhibition [6] 0.8% | RAM network inhibition [7] 6.13%

COc1cc2c(cc1OC)-c1c(OC)c(OC)cc3c1C(C2)N(C)CC3 (stereo not drawn)
inactive: growth inhibition [1] -13.1% | growth inhibition [2] 1.99% | viability increase [3] -3.02% | viability [4] 73.6% | viability [5] 61.6% | inhibition [6] -0.365% | RAM network inhibition [7] 6.23%

COc1ccc(CN2CC3CC(C2)c2cccc(=O)n2C3)cc1OC (stereo not drawn)
inactive: growth inhibition [1] -11.4% | growth inhibition [2] -6.36% | viability increase [3] -1.47% | viability [4] 93.2% | viability [5] 93.7% | inhibition [6] 2.04% | RAM network inhibition [7] 1.09%

COc1ccc2nc(NC(=O)CCc3nc(C4=CCN(C)CC4)no3)sc2c1
inactive: growth inhibition [1] -7.66% | growth inhibition [2] 2.61% | viability increase [3] -2.1% | viability [4] 79.2% | viability [5] 91.7% | inhibition [6] 2.04% | RAM network inhibition [7] 5.11%

O=C(CN1CC(c2ccccc2)CC1=O)NCc1ccc(F)cc1 (stereo not drawn)
inactive: growth inhibition [1] -10.3% | growth inhibition [2] 12.3% | viability increase [3] 0.06% | viability [4] 103% | viability [5] 103% | inhibition [6] 2.63% | RAM network inhibition [7] -0.21%

Cc1ccnc(-n2c(C)nc3ccccc3c2=O)c1
inactive: growth inhibition [1] -1.76% | growth inhibition [2] -3.79% | viability increase [3] -2.48% | viability [4] 90.8% | viability [5] 90.7% | inhibition [6] 0.27% | RAM network inhibition [7] -0.81%

Cn1c(O)c(C=NCCOc2ccc(Cl)cc2)c(=O)n(C)c1=O
inactive: growth inhibition [1] 4% | growth inhibition [2] 0.245% | viability increase [3] 2.29% | viability [4] 93.2% | viability [5] 93.7% | inhibition [6] 1.06% | RAM network inhibition [7] 4.1%
